The values below come from PubChem BioAssay (NCATS).

A short description of assay [1]: OV-KATE Cancer Cell Toxicity qHTS against the NCATS CANVASS Library (AID 1347345). For activity change, negative = cytotoxicity: % is set by controls: 0 for no effect and ±100 for the full control effect. Note: potency is the fitted concentration of half-maximal effect. In a few lines: (§1)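 Viability read-out: CellTiter-Glo luminescence after 72 h compound exposure at 37 °C/5% CO2. Cells plated at 1000/well, 4 h pre-incubation; 11-point titration. Bortezomib served as control.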
On the technique in general: In qHTS, concentration-response curves come from the screen itself.

Assay [2] can be described thus: U-118MG Cancer Cell Toxicity qHTS against the NCATS CANVASS Library (AID 1347351). For activity change, negative = cytotoxicity: series mostly up to about 38 µM; % is set by controls: 0 for no effect and ±100 for the full control effect. Note: potency is the fitted concentration of half-maximal effect. The gist of the method: as §1
The nature of assay [3]: COV-362 Cancer Cell Toxicity qHTS against the NCATS CANVASS Library (AID 1347352). For activity change, negative = cytotoxicity: series mostly up to about 38 µM; % is set by controls: 0 for no effect and ±100 for the full control effect. Note: potency is the fitted concentration of half-maximal effect. In a few lines:
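qHTS cytotoxicity: compounds tested in 11 concentrations on 1000 seeded cells per well over 72 h; bortezomib served as control; signal from CellTiter-Glo luminescence.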

A short description of assay [4]: HPAF-II 24hr Apoptosis Induction qHTS against the NCATS CANVASS Library (AID 1347356). Note: 0% is about no effect. The gist of the method: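 Apoptosis induction in HPAF-II pancreatic cancer cells is measured as caspase-3/7 luminescence after a 24-hour exposure to compounds.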
A short description of assay [5]: HPAF-II 12hr Apoptosis Induction qHTS against the NCATS CANVASS Library (AID 1347358). Note: 0% is about no effect. The gist of the method: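 Apoptosis in HPAF-II pancreatic cancer cells is scored as caspase 3/7 luminescence following a 12-hour exposure to an 11-point compound series.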
Assay [6] is described as follows: HEK293 24hr Apoptosis Induction qHTS against the NCATS CANVASS Library (AID 1347359). Note: 0% is about no effect. In a few lines: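 Caspase-3/7 activation measured as luminescence from the DEVD-based Caspase-Glo reagent, 15 min at room temperature, following 24-hour compound treatment of HEK293 cells.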
A short description of assay [7]: HPAF-II 18hr Apoptosis Induction qHTS against the NCATS CANVASS Library (AID 1347360). Note: 0% is about no effect. The gist of the method:
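Caspase-3/7 activation was measured with luminescent Caspase-Glo 3/7 reagent (15 min, RT) in HPAF-II cancer cells (500 cells/well). Before detection, cells had been treated for 18 h at 37 C with compounds (11 points).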

A short description of assay [8]: HEK293 12hr Apoptosis Induction qHTS against the NCATS CANVASS Library (AID 1347361). Note: 0% is about no effect. In a few lines:
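HEK293 cells (500/well, DMEM + 10% FBS) were exposed to natural products across an 11-point series for 12 hours at 37 degrees C. Caspase-3/7 activity was then measured with DEVD luciferase luminescence after 15 min at room temperature.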

The target of assay [9] is Luciferin 4-monooxygenase (Photinus pyralis) (UniProt P08659). Nature of the assay: Firefly luciferase counterscreen qHTS: Assay Interference Panel against the NCATS CANVASS Library (AID 1347363). Note: series mostly up to about 57 µM; 0% is about no effect. In a few lines: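 Luminescence inhibition readout: compounds (11-point qHTS) sat 15 min at room temperature with substrate mix (0.013 mM luciferin and ATP), then firefly luciferase was added and signal read 5 min later.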
Background: Counterscreens check selectivity or assay interference.

Assay [10] is described as follows: KB-3-1 Cancer Cell Toxicity qHTS against the NCATS CANVASS Library (AID 1347366). Note: nearly all actives have a fitted effect of over 75% in size. Note: potency is the fitted concentration of half-maximal effect. In a few lines: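 CellTiter-Glo luminescence measured viability after 72 h at 37C. KB-3-1 cells were seeded at 500 per well in DMEM/10% FBS.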
Assay [11] is described as follows: qHTS for ATAD5 Agonist screened against the NCATS CANVASS Library (AID 1347367).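 Note: luciferase reporter driven by ATAD5 which rises upon DNA damage; 0% is about no effect.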 The gist of the method:
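Genotoxicity via ATAD5-luciferase luminescence after 16 h compound exposure (11-point series) at 37C in HEK293T-ATAD5 cells. CellTiter-Fluor viability read precedes the luminescence read; MMS serves as positive control.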

Assay [12] can be described thus: MCF7 Cancer Cell Toxicity qHTS against the NCATS CANVASS Library (AID 1347369). Note: potency is the fitted concentration of half-maximal effect. In a few lines:
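Cytotoxicity was measured as CellTiterGlo luminescence (ATP) after 72 h at 37 °C. The cells were MCF7 at 500 per well, with an 11-point compound concentration series.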

Assay [13] in a line: J3T Cancer Cell Toxicity qHTS against the NCATS CANVASS Library (AID 1347371). Note: potency is the fitted concentration of half-maximal effect. The gist of the method: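 Viability of the J3T glioma line from dog is scored by ATP luminescence after a 72 hr incubation with natural products.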
In assay [14] the target is Nuclear receptor subfamily 1 group I member 3 (Homo sapiens) (UniProt Q14994). Nature of the assay: qHTS for Constitutive Androstane Receptor (CAR) Agonist screened against the NCATS CANVASS Library (AID 1347373).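 Note: every well also contained 1.5 µM PK11195 alongside the test compound; 0% is about no effect.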 The gist of the method:
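CAR agonism is scored as CYP2B6-promoter luciferase induction in a double-stable transfected HepG2 line, where 1.5uM PK11195 is included in each well. Compounds were tested over a 24hr exposure.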

Assay [15] is described as follows: 10-beta competent E. coli microbial cell viability qHTS against the NCATS CANVASS Library (AID 1347376). Note: series mostly up to about 46 µM; 0% is about no effect. The gist of the method:
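Cytotoxicity toward competent E. coli is scored from cellular ATP content via BacTiter-Glo luminescence following overnight compound exposure at 37C, 5% CO2.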

Assay [16] is described as follows: qHTS for H2AX Agonists against the NCATS CANVASS Library (AID 1347378). Note: 0% is about no effect. In a few lines:
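Phospho-H2AX (S139) in CHO-K1 lysates measured by HTRF, reported as 665/615 nm emission ratio after 24 hr antibody incubation at room temperature. Cells were first treated with a compound series for 3 hr at 37C (0.76% DMSO final).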

Assay [17] is described as follows: qHTS for Inflammasome Signaling Inhibitors: IL-1-beta AlphaLISA screen against the NCATS CANVASS Library (AID 1347379).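 For Potency: secreted IL-1B measured as AlphaLISA emission at 615 nm; potency is the fitted concentration of half-maximal effect.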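 For activity change, negative = inhibition: secreted IL-1B measured as AlphaLISA emission at 615 nm; % is set by controls: 0 for no effect and ±100 for the full control effect; lower signal means less IL-1B release which is the wanted effect.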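 Note: human THP-1 cells primed with LPS then triggered with ATP.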 The gist of the method:
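Human THP-1 cells were pretreated 1 hr at 37 °C with compounds (up to 57.5 uM final), then stimulated with LPS (250 ng/mL final) and ATP (1.25 mM final). Secreted IL-1B was read by AlphaLISA after 16 hr.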

The nature of assay [18]: Inflammasome Signaling qHTS Counterscreen: IL-1-beta AlphaLISA counterscreen against the NCATS CANVASS Library (AID 1347381).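 Note: cell-free check with purified IL-1β in medium and no THP-1 cells; series mostly up to about 57 µM; 0% is about no effect.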 In a few lines:
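To flag interference with the AlphaLISA read-out, a known amount of purified IL-1-beta (4 pg) replaced cell supernatant. Detection used anti-IL-1-beta acceptor beads, biotinylated antibody and streptavidin donor beads at room temperature.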

A short description of assay [19]: Viability qHTS for inhibitors of the SERCaMP assay screened against the NCATS CANVASS Library (AID 1347400). Note: nearly all actives have a fitted effect of over 70% in size. Note: potency is the fitted concentration of half-maximal effect. The gist of the method: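 Cytotoxicity counter-screen: ATP content (CellTiter-Glo luminescence) of SH-SY5Y-GLuc SERCaMP MJH297 cells after 48 h at 37C with compounds in an 11-point qHTS series.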
Assay [20] deals with Nuclear receptor subfamily 1 group I member 3 (Homo sapiens) (UniProt Q14994). Nature of the assay: qHTS for Constitutive Androstane Receptor (CAR) Antagonist screened against the NCATS CANVASS Library (AID 1347372).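 Note: cells stimulated with 50 nM CITCO agonist so inhibition reflects antagonism; luciferase from CYP2B6 promoter reporter driven by hCAR in HepG2 cells; series mostly up to about 46 µM; % is set by controls: 0 for no effect and ±100 for the full control effect.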 The gist of the method:
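HepG2-CYP2B6-hCAR double-stable cells plated, 4hr attach; cpd pin-transferred; CITCO 50 nM final; 24hr 37C/5% CO2; CellTiter-Fluor 1hr (fluorescence), then ONE-Glo luminescence.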

Unmarked numbers belong to inactive results. Results filed as inconclusive are left out. Calls of active or inactive are those of the source. Calls come from the whole dose curve; as a rule, active = well fitted curve in the direction sought with a large enough effect; inconclusive = small, poorly fitted or top-dose-only effect, or another doubt; inactive = no such curve, though single readings can be large; an effect the other way counts as inactive or inconclusive.

Sequence of Nuclear receptor subfamily 1 group I member 3 (Homo sapiens) (Q14994 whole entry, looked up): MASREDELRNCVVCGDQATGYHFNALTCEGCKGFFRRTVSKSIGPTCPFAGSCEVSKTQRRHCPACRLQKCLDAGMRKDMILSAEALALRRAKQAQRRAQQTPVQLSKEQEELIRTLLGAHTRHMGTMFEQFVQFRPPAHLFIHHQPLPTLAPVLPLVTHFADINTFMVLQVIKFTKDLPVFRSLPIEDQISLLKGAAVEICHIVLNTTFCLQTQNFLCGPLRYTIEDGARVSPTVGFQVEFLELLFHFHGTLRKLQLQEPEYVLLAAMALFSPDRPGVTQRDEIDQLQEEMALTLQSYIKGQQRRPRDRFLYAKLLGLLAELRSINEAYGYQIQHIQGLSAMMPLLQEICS
Sequence of Luciferin 4-monooxygenase (Photinus pyralis) (P08659 whole entry, looked up): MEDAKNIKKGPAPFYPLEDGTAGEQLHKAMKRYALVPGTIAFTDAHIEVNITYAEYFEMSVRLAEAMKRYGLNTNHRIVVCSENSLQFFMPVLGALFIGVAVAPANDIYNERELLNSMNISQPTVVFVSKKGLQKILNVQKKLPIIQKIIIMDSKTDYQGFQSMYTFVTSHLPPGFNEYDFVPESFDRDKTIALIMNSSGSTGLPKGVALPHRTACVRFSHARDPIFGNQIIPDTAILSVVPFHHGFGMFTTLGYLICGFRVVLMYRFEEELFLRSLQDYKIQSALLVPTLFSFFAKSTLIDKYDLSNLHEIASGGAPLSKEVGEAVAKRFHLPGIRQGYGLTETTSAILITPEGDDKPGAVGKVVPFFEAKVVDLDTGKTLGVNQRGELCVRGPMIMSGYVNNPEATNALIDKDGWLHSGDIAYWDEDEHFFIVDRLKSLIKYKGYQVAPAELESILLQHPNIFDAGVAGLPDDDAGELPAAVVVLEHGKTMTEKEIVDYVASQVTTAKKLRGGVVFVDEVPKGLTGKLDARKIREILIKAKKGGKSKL

As for `CO[C@@H]1C[C@@H](C[C@H]2CC[C@H](C)[C@H]([C@@H](C)C(=O)O)O2)O[C@]2(O[C@](C)([C@H]3CC[C@@](C)([C@@H]4O[C@@H]([C@H]5O[C@](C)(O)[C@H](C)C[C@@H]5C)C[C@@H]4C)O3)C[C@H]2C)[C@@H]1C`, the Potency in assay [1] is 4.72 µM (active); in [2], 5.3 µM (active); in assay [3], 4.72 µM (active); in assay [10] it was 14.8 µM (active); in [12], 14.7 µM (active); in assay [13], 0.118 µM (active). The Potency in assay [17] is 5.44 µM (active); in assay [19], 10.7 µM (active). In addition, the call in [4], in assay [14], in assay [15] and in assay [18] was inactive. In addition, the Potency entry in assay [5], in assay [6], in [7], in [8], in assay [9] and in assay [11] was “inactive” each time. For the same molecule, the Potency result in [16] is “inactive”.
On to `C=C1C[C@@]23C=CC(=O)[C@@](C)(CCC(=O)Nc4c(O)ccc(C(=O)O)c4O)C2C[C@@H]1C(O)C3` (stereo partly drawn), for which the Potency result in assay [1], in assay [2], in [3], in [5], in assay [6] and in assay [7] was “inactive” each time. In addition, the Potency result in [8], in [9], in assay [10], in assay [11], in [12] and in assay [13] was “inactive” in each case. Moreover, the Potency result in assay [20], in assay [16], in [17] and in assay [19] was “inactive” throughout. The molecule was called inactive in [4], in assay [14], in [15] and in assay [18].
As to `COc1ccc2oc3c(OC)c(OC)c(OC)c(OC)c3c(=O)c2c1`, the activity change, negative = cytotoxicity is -4.56% [at 7.64 µM] in [1]; 3.45% [at 7.64 µM] in assay [2]; -3.36% [at 7.64 µM] in [3]; -8.69% [at 9.19 µM] in [10]; 0.434% [at 9.17 µM] in assay [12]; -8.53% [at 9.19 µM] in assay [13]. Besides, in assay [19], the activity change, negative = cytotoxicity was -11.8% [at 18.4 µM]. The caspase activation in [4] was 1.51% [at 9.19 µM]; in assay [5], 5.91% [at 9.19 µM]; in assay [7] it was 4.09% [at 9.19 µM]; in [8], 10.6% [at 9.19 µM]. Further, the activation in assay [6] was -1% [at 9.19 µM]; in assay [11] it was 0.941% [at 9.19 µM]; in [14], 7.45% [at 9.19 µM]; in assay [16], -1.65% [at 15.3 µM]. Also, the activity change, negative = inhibition in assay [9] was -22.3% [at 11.5 µM]; in assay [20], 22.2% [at 9.19 µM]; in assay [18], 10.5% [at 11.5 µM]. Also, the activity change, negative = cytotoxic in assay [15] is -7.99% [at 9.19 µM]. In addition, in [17], the outcome was “inactive [at 11.5 µM]”.
For the molecule `C[C@@]12CCC[C@@](C)(C(=O)O)[C@H]1CC[C@]13C[C@H]4C[C@H](O[C@@]4(C)C1)[C@H]32`, the Potency result in assay [1], in assay [2], in assay [3], in assay [5], in assay [6] and in [7] was “inactive” throughout. The Potency entry in assay [8], in assay [9], in assay [10], in assay [11], in assay [12] and in [13] was “inactive” in each case. Besides, the Potency entry in [20], in assay [16], in assay [17] and in assay [19] was “inactive” each time. Besides, the molecule was classed as inactive in assay [4], in assay [14], in assay [15] and in assay [18].
For `C[C@@H]1C[C@H]2C[C@]3(CCCCN3C)[C@@H]3C[C@H]2[C@H](C1)N(C)C3`, the Potency result in assay [1], in assay [2], in [3], in assay [5], in assay [6] and in [7] was “inactive” each time. Besides, the Potency entry in assay [8], in assay [9], in [10], in assay [11], in [12] and in assay [13] was “inactive” throughout. Moreover, the Potency entry in [20], in assay [16] and in assay [17] was “inactive” throughout. Besides, the outcome in assay [4], in [14], in assay [15] and in assay [18] was inactive.
